Screens: PubChem BioAssay, National Center for Advancing Translational Sciences (NCATS)
ALOX12 inh: ALOX12 (human) lipoxygenase inhibition; P18054; Potency, µM (series often up to 108 µM), for the others: at the top dose activity change, negative = inhibition, most hits filed as inhibitors; purified 12hLO, xylenol orange hydroperoxide absorbance; 580,000 compounds, 1.1% hits; also: potency is read from the fitted curve at half-maximal effect
Target sequence (P18054 whole entry, looked up): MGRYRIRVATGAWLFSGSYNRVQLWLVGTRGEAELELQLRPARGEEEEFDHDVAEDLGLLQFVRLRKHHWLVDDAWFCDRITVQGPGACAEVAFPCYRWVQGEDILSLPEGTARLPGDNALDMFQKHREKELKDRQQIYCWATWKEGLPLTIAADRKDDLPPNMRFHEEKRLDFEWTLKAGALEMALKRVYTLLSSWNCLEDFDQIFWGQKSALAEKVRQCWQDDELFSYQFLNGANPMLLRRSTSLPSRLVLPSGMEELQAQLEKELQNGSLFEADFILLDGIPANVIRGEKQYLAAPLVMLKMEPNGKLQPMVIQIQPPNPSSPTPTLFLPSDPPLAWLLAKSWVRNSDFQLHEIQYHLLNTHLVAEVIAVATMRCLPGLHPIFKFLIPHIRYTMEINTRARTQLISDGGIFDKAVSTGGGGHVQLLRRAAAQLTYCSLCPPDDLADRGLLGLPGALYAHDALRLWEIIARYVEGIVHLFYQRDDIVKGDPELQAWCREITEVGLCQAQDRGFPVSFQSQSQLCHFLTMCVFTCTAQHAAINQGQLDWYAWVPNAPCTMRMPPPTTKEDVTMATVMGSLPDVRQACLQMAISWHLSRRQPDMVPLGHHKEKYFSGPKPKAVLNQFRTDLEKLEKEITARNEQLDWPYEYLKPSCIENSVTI
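Purified human 12hLO (150 nM final) in 25 mM Hepes, 0.01% Triton X-100, pH 7.0 was preincubated 15 min at room temperature with compound. Then 40 uM arachidonic acid was added, 30 min. Hydroperoxide was read by Fe-XO absorbance ratio 573/405 nm.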
DT40 TDP1 no CPT: qHTS for Inhibitors of human tyrosyl-DNA phosphodiesterase 1 (TDP1): qHTS in cells in absence of CPT | DT40 Tdp1-/- hTDP1 cells, no CPT, ATP luminescence, 48 h | Potency, µM (doses to about 46.2 µM), for the others: top-dose activity change, negative = growth inhibition, hits mostly inhibitors | 420,000 compounds, 15% hits | AID 686978, 2013; also: potency is read from the fitted curve at half-maximal effect; nearly all actives have a fitted effect of over 55% in size
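Readout: luminescence from CellTiter-Glo after 30 min in the dark at RT. Cells: DT40 Tdp1-/- with stable hTDP1, 400/well. Exposure: compounds alone, ≥48 hr, 37 °C.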
HT1080-NT tox: kills 2HG-producing HT-1080-NT fibrosarcoma cells | HT-1080-NT fibrosarcoma viability, CellTiter-Glo ATP luminescence, 48 h | Potency, µM (top dose mostly 46.1 µM), for the others: at the top dose activity, negative = less viability, usual class: cytotoxic | 360,000 compounds, 1.6% hits | AID 686970;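 also: NT is the 2HG producing partner of a matched IDH1 knockdown line; potency is read from the fitted curve at half-maximal effect; 0% = DMSO-treated cells and -100% = media-only wells without cells; nearly all actives have a fitted effect of over 55% in size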
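HT-1080-NT; 750 cells/well; 5% FBS RPMI; 48 h compound, 37 degrees C; CellTiter-Glo luminescence; curve fitting and curve-class assignment.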
HT1080 IDH1KD tx: kills HT-1080 cells with IDH1 knockdown; 360,000 compounds, 2% hits; AID 686971; Potency, µM (highest dose often 46.1 µM), for inactives: at the top dose activity, negative = toxicity, actives largely listed as cytotoxic; HT-1080 IDH1 knockdown viability, ATP luminescence, 48 h;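 also: potency is read from the fitted curve at half-maximal effect; 0% = DMSO wells and -100% = cell-free medium wells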
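Cytotoxicity counter-line: IDH1KD HT-1080, 48 h, CellTiter-Glo. Curves classed by r2, magnitude and activity.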
IL1B secr inh: inflammasome signaling inhibition, IL-1 beta readout; THP-1 LPS/ATP IL-1B secretion, AlphaLISA, 16 h; active compounds read low; activity change, % at 57.5 µM; 360,000 compounds, 4.7% hits; in the data active = activity change below about -50%; inconclusive = mostly about -30% to -49%
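Secreted IL-1B measured by AlphaLISA bead assay after 16 h compound exposure of THP-1 cells; compounds (final up to 57.5 uM) added 1 h before LPS (250 ng/mL) and ATP (1.25 mM) stimulation; lower signal means less secretion.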
TDP1 cell CPT: DT40-hTDP1 cell growth loss with CPT. chicken DT40 Tdp1-/-;hTDP1 cells + 20 nM CPT, ATP luminescence, 48 h. Potency, µM (series often up to 46.2 µM), for the others: at the highest dose activity change, negative = growth inhibition, usual class: inhibitors. 420,000 compounds, 12% hits; also: potency is read from the fitted curve at half-maximal effect; nearly all actives have a fitted effect of over 55% in size
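Cell growth measured by CellTiter-Glo luminescence after a minimum 48 h, 37 C compound exposure with 20 nM CPT in Tdp1-knockout DT40 cells stably expressing hTDP1, seeded 400/well; qHTS titration format.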
* = called active by the depositor; i = inactive; u = inconclusive; x = no result given; [ ] = another dose, or the depositor's remark. The sample as a whole holds a higher share of hits than the screen did. Unless noted, calls follow the shape of the dose curve; as a rule, active = well fitted curve in the direction sought with a large enough effect; inconclusive = small, poorly fitted or top-dose-only effect, or another doubt; inactive = no such curve, though single readings can be large; an effect the other way counts as inactive or inconclusive. Unless noted, % is scaled to controls: 0 for no effect and ±100 for the full control effect.

SMILES	ALOX12 inh	DT40 TDP1 no CPT	HT1080-NT tox	HT1080 IDH1KD tx	IL1B secr inh	TDP1 cell CPT
CS(=O)(=O)c1ccc(-c2cnc([C@@H]3COCCN3C3CCNCC3)[nH]2)cc1	19.3%[176 µM]	x	x	x	x	x
CCCNC(=O)N1[C@H](c2cccs2)[C@@H](C)C(=O)[C@@H](C)[C@@H]1c1cccs1	-15.1%	u	x	x	x	-26.5%
Cc1ccc(C)c(S(=O)(=O)N2CCN(C(=O)c3cc(S(=O)(=O)NCc4ccccc4)ccc3C)CC2)c1	474.4%	u	-0.7%	-20.1%	u	23.1µM*
COc1cc2ccccc2cc1C(=O)NC(=S)Nc1nnn(C)n1	4.5%	16.4µM*	22.2%	22.4%	6.9	23.1µM*
O=C(NCCOc1ccccc1Cl)c1ccc2c(c1)S(=O)(=O)c1cc(Cl)ccc1C2=O	-2.7%	-27.1%	9.9%	1.1%	22.6	u
COc1cc(SC)ccc1C(=O)N[C@H]1C[C@@](O)(C(=O)N[C@H](C)C(N)=O)C[C@@H](O)[C@@H]1O	39.3%	x	x	x	x	x
COc1cc2cc(CN(CCCN3CCOCC3)Cc3nnnn3Cc3ccccc3)c(=O)[nH]c2cc1OC	30.4%	-4.7%	-1.2%	-13.0%	-1.4	-1.7%
O=C(c1ccnnc1)N1CC(F)(F)C[C@H]1c1nc(-c2ccccc2)no1	13.0%	x	x	x	x	x
CCC/C=C1/CCCOC(C(=O)NCc2ccc(C)o2)(C(F)(F)F)C1 (centres undefined)	-2.8%	10.3µM*	u	-3.5%	-62.7*	7.31µM*
COc1ccccc1/C=C/CN1CCC(Oc2ccc(C(=O)N3CCCCC3)cc2)CC1	i	25.9µM*	-2.7%	-15.6%	-56.8*	u
COc1ccccc1C(=O)Nc1ccccc1C(C)C	-5.7%	x	x	x	x	x
COc1ccc(CCN(C)CCCOc2ccc(S(=O)(=O)c3[nH]c4ccccc4c3C(C)C)cc2)cc1OC	0.0%	9.44µM*	x	x	x	13.3µM*
NCCOc1ccc(C23CC4CC(CC(C4)C2)C3)cc1	u	3.66µM*	1.3%	u	-81.2*	3.66µM*
C#CCOCCOCCOCCNc1nc(N2CCN(C(=O)CCCCCCCCCCNC(=O)[C@@H](CCSC)n3cc(CCO)nn3)CC2)nc(N2CCN(C(=O)CCCCCCCCCCNC(=O)[C@H](CCSC)n3cc(CCO)nn3)CC2)n1	21.8%	u	-20.1%	-1.1%	u	6.51µM*
CCOc1ccc(C(=O)NC(=S)Nc2ncccc2C)cc1[N+](=O)[O-]	-12.4%	u	3.4%	2.0%	30.9	u
CC(NC(=O)c1ccccc1NC(=O)CN1CCN(c2ccccc2O)CC1)c1ccccc1 (centres undefined)	0.0%	u	3.7%	1.9%	13.4	u
COc1ccccc1CNC(=O)c1ccc(-c2nc(CS(=O)(=O)c3ccc(C)cc3)c(C)o2)cc1	-1.3%	23.1µM*	x	x	x	u
Cc1cc(N=Cc2c(O)n(-c3ccc4c(c3)OCO4)c(=O)c3ccccc23)ccn1	7.6%	18.4µM*	u	u	u	18.4µM*
CCOC(=O)c1sc(NC(=O)c2ccc(=O)[nH]c2)nc1C	-14.7%	-12.2%	19.4%	0.2%	6.8	-5.9%
CNC(=O)[C@@H]1C[C@@H](n2cc(CN(C)C(=O)c3cc(F)ccc3Cl)nn2)CN1	6.6%	x	x	x	x	x
COc1ccc(-c2ccc3c(c2)C(=O)N2CC[C@H](NS(=O)(=O)c4cccs4)[C@H]2C(=O)N3)cc1	31.0%	x	x	x	x	x
COc1ccc(CCC(=O)NCCc2csc(-c3ccc(C(F)(F)F)cc3)n2)cc1	-14.2%	x	x	x	x	x
COCCn1c(CN2CCN(c3ccccc3)CC2)nc2c1c(=O)n(C)c(=O)n2C	1.7%	10.3µM*	-3.0%	2.0%	16.3	10.3µM*
Cc1sc(N)nc1C12CC3CC(CC(C3)C1)C2	15.4%	u	0.0%	-20.1%	-51.7*	6.4%
Cc1ccc2nc(C(Cl)(Cl)Cl)nc(N/N=C/c3ccc([N+](=O)[O-])cc3)c2c1	8.2%	16.4µM*	-0.3%	23.4%	22.6	u
SMILES	ALOX12 inh	DT40 TDP1 no CPT	HT1080-NT tox	HT1080 IDH1KD tx	IL1B secr inh	TDP1 cell CPT
O=S(=O)(c1ccc(Cl)s1)N1CCN(C/C=C/c2ccccc2)CC1	u	u	-8.6%	-18.8%	-10.7	16.4µM*
CCCCc1cc(=O)oc2c(C)c(OCC(=O)N3CCC(C(=O)O)(c4ccccc4)CC3)ccc12	-18.1%	-22.8%	-13.6%	-15.0%	3.6	18.0%
COc1ccc(CNC(=O)N2CCC(c3noc(-c4cnccn4)n3)C2)cc1 (centres undefined)	11.6%	x	x	x	x	x
Cc1onc(-c2ccccc2Cl)c1C(=O)NC1CCCCCC1	0.0%	16.4µM*	-1.5%	-10.4%	11.4	25.9µM*
Cc1ccc(S(=O)(=O)N(C)CC2CCOC2)cc1C (centres undefined)	50.3%	x	x	x	x	x
COC(=O)c1cccc(S(=O)(=O)N2CCC(NC(=O)Nc3cccc(F)c3)CC2)c1	0.0%	u	1.5%	0.4%	7.9	-17.6%
CC(C)(C)c1ccc(C(=O)O)s1	2.6%	x	x	x	x	x
CCC1SC(C)C/C(=N/NC(N)=O)C1C (centres undefined)	12.2%	8.2%	2.0%	2.1%	4.7	23.2%
O=C(Nc1ccc(F)cc1)c1cccc(N2C(=O)C3C4CCC(C4)C3C2=O)c1 (centres undefined)	-11.5%	23.1µM*	3.4%	-0.9%	0.0	u
CC(C)c1ccc(N(CC(=O)NCCCN2CCOCC2)S(=O)(=O)c2ccccc2)cc1	-1.9%	25.9µM*	-0.2%	1.9%	6.8	18.4µM*
COC(=O)c1c(-c2cccs2)csc1NC(=O)COc1ccc(C)cc1	-15.0%	u	x	x	x	u
CCOc1cc(CNCCSc2nnnn2-c2ccccc2)cc(Cl)c1OC	4.8%	20.6µM*	x	x	x	u
CCOC(=O)c1c(NC(=O)COc2ncnc3ccccc23)sc(C(C)=O)c1C	-8.3%	13µM*	-9.1%	-2.0%	62.2	13µM*
CC(C)CC(OC(=O)c1cccs1)C(=O)NCC1CCCO1 (centres undefined)	0.0%	-4.0%	-1.2%	3.0%	7.7	-6.9%
O=C(Nc1ccccc1N1CCN(c2ccc(F)cc2)CC1)c1ccccc1	7.4%	18.4µM*	14.0%	20.9%	u	23.1µM*
Cc1ccc(C(=O)CC2(O)C(=O)N(Cc3ccccc3Cl)c3ccccc32)o1 (centres undefined)	356.5%	10.3µM*	-0.2%	-24.4%	2.2	u
COc1ccc(-c2csc(NC(C)c3nc4cc(Cl)c(Cl)cc4n3CCCO)n2)cc1 (centres undefined)	u	14.6µM*	u	u	-25.6	u
